Screening data: PubChem, National Center for Advancing Translational Sciences (NCATS)
An excerpt weighted towards active compounds, which were near 7.3% of everything screened.
Tau fluor counter: Counterscreen qHTS for Inhibitors of Tau Fibril Formation, Fluorescence Polarization | tau K18 P301L Alexa594 fluorescence, heparin fibrillization | Potency, µM (top dose mostly 57.7 µM), without a hit: top-dose activity change, negative = decrease | 280,000 tested, 0.93% active | AID 1463, 2008; further: nearly all actives have a fitted effect of over 55% in size
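Human K18 P301L tau (15 uM unlabeled plus 0.24 uM Alexa 594-labeled, final) in 100 mM sodium acetate pH 7 was mixed with compound and 20 uM heparin and incubated 6 hr at 37 C.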
Tau ThT inhib: qHTS for Inhibitors of Tau Fibril Formation, Thioflavin T Binding; AID 1460, 2008; 270,000 tested, 2.1% active; Potency, µM (series often up to 57.4 µM), for the others: top-dose activity, negative = inhibition, hits mostly inhibitors; recombinant tau K18 P301L (four-repeat tau fragment), heparin-induced fibrillization, ThT fluorescence; further: nearly all actives have a fitted effect of over 55% in size
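Recombinant human tau K18 fragment […] carrying P301L, 15 uM unlabeled plus 0.24 uM Alexa 594-labeled, was fibrillized with 20 uM heparin in 100 mM sodium acetate pH 7 for 6 hr at 37 C; 30 uM ThT fluorescence read after 1 hr.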
Tau fibril FP: qHTS for Inhibitors of Tau Fibril Formation, Fluorescence Polarization; Microtubule-associated protein tau (Homo sapiens), P10636; K18 P301L tau heparin fibrillization, Alexa594 FP, 6 h; Potency, µM (series often up to 57.7 µM), inactives show at the top dose activity, negative = inhibition, most hits filed as inhibitors; 280,000 tested, 0.39% active; further: nearly all actives have a fitted effect of over 55% in size
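Recombinant K18 P301L […], labeled with Alexa 594 at 0.24 uM over 15 uM unlabeled; heparin inducer 20 uM final; 37 C, 6 hr; FP endpoint.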
RORg inh: qHTS for inhibitors of ROR gamma transcriptional activity; 310,000 tested, 5.4% active; AID 2551, 2010; Potency, µM (doses to about 53.6 µM), for the others: top-dose activity change, negative = inhibition, usual class: inhibitors; Drosophila S2 Gal4-RORgamma UAS-luciferase reporter, 20 h; further: nearly all actives have a fitted effect of over 60% in size
Target sequence (P51450 whole entry, looked up, the tested form may be a part): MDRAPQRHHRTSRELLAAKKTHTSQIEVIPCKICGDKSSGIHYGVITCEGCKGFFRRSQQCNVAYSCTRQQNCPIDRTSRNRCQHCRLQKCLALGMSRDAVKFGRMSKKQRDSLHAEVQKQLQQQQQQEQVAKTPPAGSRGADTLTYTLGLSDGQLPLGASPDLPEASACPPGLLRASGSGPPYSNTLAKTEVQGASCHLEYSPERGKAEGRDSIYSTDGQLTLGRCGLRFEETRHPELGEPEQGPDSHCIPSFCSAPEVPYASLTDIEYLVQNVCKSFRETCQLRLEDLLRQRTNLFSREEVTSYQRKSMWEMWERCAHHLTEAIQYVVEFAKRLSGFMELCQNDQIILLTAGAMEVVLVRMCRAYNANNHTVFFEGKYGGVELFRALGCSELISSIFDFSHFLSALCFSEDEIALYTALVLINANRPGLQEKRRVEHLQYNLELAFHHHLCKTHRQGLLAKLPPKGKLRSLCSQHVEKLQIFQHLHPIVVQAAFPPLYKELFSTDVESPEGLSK
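Drosophila S2 cells stably expressing Gal4-DBD/mouse RORγ fusion under metallothionein promoter plus UAS-luciferase; compound 1 h, then 700 uM CuSO4 induction for 20 h at ambient temperature; inhibition read as reduced luminescence.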
Gal4-VP16 FLuc: VP16 counterscreen qHTS for inhibitors of ROR gamma transcriptional activity; Drosophila S2 Gal4-VP16 UAS-luciferase, luminescence, 20 h; Potency, µM (series often up to 53.6 µM), for inactives: at the highest dose activity, negative = inhibition, hits mostly inhibitors; 310,000 tested, 3.5% active; AID 2546, 2010;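 further: Gal4-VP16 expression switched on by copper sulfate through the metallothionein promoter; nearly all actives have a fitted effect of over 50% in size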
An asterisk follows results filed as active; ? = inconclusive; / = no result shown; [ ] = remark or other dose. The call rests on the fitted dose curve; in most records, active means well fitted curve in the direction sought with a large enough effect; inconclusive means small, poorly fitted or top-dose-only effect, or another doubt; inactive means no such curve, though single readings can be large; an effect the other way counts as inactive or inconclusive. On the % scale 0 is the no-effect control and ±100 the full control effect; potency means the concentration at half of the fitted maximal effect.

SMILES	Tau fluor counter	Tau ThT inhib	Tau fibril FP	RORg inh	Gal4-VP16 FLuc
Cc1ccc(NC(=O)Cn2c(=O)n(Cc3ccc4c(c3)OCO4)c(=O)c3ccccc32)c(C)c1	-3.8%	8.9%	?	/	/
COC(=O)C1=C(C)N(Cc2ccco2)C(=O)C1	-13.8%	?	?	10µM*	21.5%
FC(F)(F)c1cccc(Nc2cc(-c3ccccc3)nc3ncnn23)c1	10.6%	8.9%	0.1%	2µM*	-11.4%
COc1ccccc1Nc1nc2ccc(C)cc2n2cnnc12	/	/	/	10.3%	19.2%
COc1cccc(/C=C2\SC(=S)N(CCCC(=O)NC3=NCCS3)C2=O)c1	/	/	/	0.562µM*	0.708µM*
COc1ccccc1-c1nc(SCC(=O)Nc2ccc(C)c(C)c2)n[nH]1	-26.8%	-6.2%	-14.6%	/	/
Cc1cc(C)c(S(=O)(=O)Nc2ccc3c4c(cccc24)CC3)c(C)c1	-22.2%	-2.4%	3.9%	11.2µM*	?
CCCc1ccc(-c2ccc(F)c(N)c2)nc1	-8.9%	-10.1%	5.1%	4.47µM*	?
COc1cccc(/C=N\NC(=O)C2C(=O)NCC2c2ccccc2)c1O (centres undefined)	-0.9%	-9.3%	0.5%	8.91µM*	?
COc1cccc(C=NCCCN=Cc2cccc(OC)c2O)c1O	/	/	/	7.94µM*	-2.6%
Cc1cccc(C(=O)NNC(=O)c2ccccc2Br)c1	/	/	/	-1.0%	?
CC(=O)N1CCc2c(sc3c2c(=O)n(CCc2ccccc2)c(=O)n3Cc2ccc(F)cc2)C1	-26.6%	?	-4.1%	/	/
O=[N+]([O-])c1cccc(-c2nc(-c3cccs3)c(-c3cccs3)[nH]2)c1	11.2µM*[quencher]	?	5.9%	42.6%	-23.2%
CC(Nc1ccccc1N1CCCCC1)C(=O)N1CCc2ccccc21 (centres undefined)	?	?	9.2%	19.5%	3.9%
CCc1ccc(-c2nc(CSCC(=O)N3CCN(c4ncccn4)CC3)c(C)o2)cc1	-8.0%	?	2.9%	15.8µM*	15.8µM*
COc1ccc(CN(C)C(=O)c2cc(S(=O)(=O)Nc3ccccc3F)ccc2C)c(OC)c1	/	/	/	15.4%	-2.7%
Cc1cc(C(=O)N/N=C/c2c(C)[nH]n(-c3ccccc3)c2=O)n[nH]1	/	/	/	10µM*	?
Cc1ccc(-c2nn(-c3ccccc3)cc2C=O)o1	-7.5%	-15.6%	-0.1%	?	?
COc1cccc(Cn2c(=O)c(CCc3ccccc3)nc3cnc(N4CCN(C)CC4)nc32)c1	/	/	/	-25.4%	2.1%
Cc1ccc(NC(=S)N(CCN2CCCCC2)Cc2ccco2)cc1Cl	-19.5%	-5.3%	-4.6%	14.1µM*	?
Cc1cccc(/C=N/n2c(-c3ccncc3)n[nH]c2=S)c1	4.4%	-3.4%	5.3%	11.2µM*	?
COc1ccc(C)cc1NC(=O)C1CCN(S(=O)(=O)c2ccc3c(c2)NC(=O)CO3)CC1	/	/	/	1.7%	-2.7%
CC[C@@]1(c2ccccc2)NC(=O)N(C)C1=O	/	/	/	-5.4%[10 µM]	-2.4%
S=c1[nH]nc(-c2ccncc2)n1Cc1ccccc1	-1.7%	-2.9%	-2.2%	12.6µM*	-19.8%
Cc1ccc(CNS(=O)(=O)c2c(C)[nH]c(C)c2C(=O)N2CCCCC2)cc1	/	/	/	3.9%	-9.3%
SMILES	Tau fluor counter	Tau ThT inhib	Tau fibril FP	RORg inh	Gal4-VP16 FLuc
Cc1ccc(CN2CC(C(=O)Nc3nnc(SCc4c(Cl)cccc4Cl)s3)CC2=O)cc1 (centres undefined)	-25.7%	-15.7%	9.7%	?	-4.4%
Cc1nnc(N2CCC(C(=O)NC(C)C)CC2)c2nn(-c3ccc(Cl)cc3)c(C)c12	4.1%	8.0%	1.6%	/	/
COc1ccc2c(c1)C(=NN)c1cc(OC)ccc1-2	?	10µM*	0.3%	?	0.0%
CCC(=O)Nc1cccc(NC(=S)NC(=O)Cc2ccccc2)c1	-19.2%	?	-6.7%	-22.3%	0.9%
O=C(/C=C/c1ccccc1F)c1cccc([N+](=O)[O-])c1	?	?	18.8%	?	?
O=C(Cn1ncc2c3ccccc3n(Cc3cccc(Cl)c3)c2c1=O)NCc1cccs1	-2.4%	0.4%	-14.9%	/	/
S=C(NCCc1ccccc1)NC1CCC(NC(=S)NCCc2ccccc2)CC1 (centres undefined)	3.4%	1.8%	?	-3.5%	0.2%
